SMARCA2 act = activators of SMARCA2 function | 370,000 tested, 1% active | activation, % at 9.1 µM | MG213 cells, MMTV-luciferase reporter, dexamethasone, overnight | AID 652017; in the data active = activation above about 7.8%;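 also: 0% = vehicle wells and 100% = reference activator wells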
hcDAF12 agonist = H. contortus DAF-12 activation, primary screen; activation, % at 6.8 µM; 370,000 tested, 1.4% active; HEK293 hcDAF-12 lit1-tk-luc reporter, luminescence; 0% DMSO, 100% Δ7-dafachronic acid;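 active = activation above the mean of all tested compounds plus 3 SD, cut at about 5.5% in these data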;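 also: 100% = response to 3 µM Δ7-dafachronic acid high control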
ssDAF-12 act = S. stercoralis DAF-12 activation, primary screen; 370,000 tested, 1% active; HEK293 ssDAF-12/GRIP1 lit1-tk-luc reporter, luminescence; % of 3 µM dafachronic acid response; activation, % at 6.8 µM;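 active = activation above the mean over all tested compounds plus 3 SD, cut at about 0.9% in these data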;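 also: 0% = DMSO-only wells and 100% = 3 µM delta7-dafachronic acid wells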
hgDAF-12 ag = agonists of H. glycines DAF-12 nuclear receptor; HEK293 GAL4-hgDAF12 UAS-luciferase reporter, agonist luminescence; normalized to butyrate control; activation, % at 6.8 µM; 370,000 tested, 1.8% active;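 active = activation above a cutoff set at the mean of all screened compounds plus 3 SD, cut at about 10% in these data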;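 also: 0% = DMSO wells and 100% = sodium butyrate wells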
DAX1 inh = blocks DAX1 repression of SF-1 activated StAR promoter; HEK293T StAR-luciferase reporter, SF-1/DAX-1 repression relief; inhibition, % at 6.8 µM; 370,000 tested, 1.1% active; AID 652010;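 active = inhibition above the mean over all tested compounds plus 3 SD, cut at about 3.6% in these data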;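 also: 0% = DAX-1 cells with DMSO and 100% = cells lacking DAX-1 with DMSO; higher inhibition means more luminescence from relief of DAX-1 repression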
SMARCA2 act conf = SMARCA2 activation, confirmation screen. shares compounds with SMARCA2 act. AID 652260. activation, % at 9.1 µM. MG213 cells, MMTV-luciferase with dexamethasone, luminescence, overnight; MG213 cells expressing E1A, Rb sequestered; DMSO wells 0%, reference activator 100%. 3,500 tested, 30% active;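 active = activation above its plate's cutoff, the mean activation of tested wells plus 3 SD, cut at about 7.9% in these data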
GAL4-VP16 Luc = GAL4-VP16 reporter activation counter-screen | HEK293 GAL4-VP16 pG5luc reporter, luciferase luminescence; scaled: DMSO wells 0%, SAHA wells 100% | activation, % at 9.1 µM | shares compounds with SMARCA2 act | 3,500 tested, 41% active | AID 686939;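 active = activation above the solvent-only control well mean plus 3 SD, averaged across control plates, cut at about 5.2% in these data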
Starred values were filed as active, the others as inactive. Compounds with a hit are over-represented: about 4.2% of the library has one in this group of screens.

What do the screens show for `CC(C)c1cccc(-c2csc(C(O)c3ccco3)n2)c1` (stereo unspecified)?
SMARCA2 act: 9.2*; hcDAF12 agonist: 2; ssDAF-12 act: 0; hgDAF-12 ag: 4; DAX1 inh: 2; SMARCA2 act conf: 6; GAL4-VP16 Luc: 4

What do the screens show for `CC(C)[C@H](NC(=O)C1CCCC1)C(=O)N1CCC[C@H]1C(=O)NCCc1ccccc1Cl`?
SMARCA2 act: -1; hcDAF12 agonist: 1; ssDAF-12 act: 0; hgDAF-12 ag: 1; DAX1 inh: 0

What do the screens show for `O=C(NC1CC1)c1scc2c1OCCO2`?
SMARCA2 act: 8.2*; hcDAF12 agonist: 0; ssDAF-12 act: -1; hgDAF-12 ag: 2; DAX1 inh: 0; SMARCA2 act conf: 4; GAL4-VP16 Luc: -1

What do the screens show for `CN1CCN(c2ccc(NC(=O)c3sc4ccccc4c3Cl)cc2)CC1`?
SMARCA2 act: 8.4*; hcDAF12 agonist: 1; ssDAF-12 act: -1; hgDAF-12 ag: 11*; DAX1 inh: 1; SMARCA2 act conf: 1; GAL4-VP16 Luc: 3

What do the screens show for `O=c1c2[nH]c3cccc(Cl)c3c2ncn1CCN1CCCCC1`?
SMARCA2 act: 1; hcDAF12 agonist: 0; ssDAF-12 act: -1; hgDAF-12 ag: 1; DAX1 inh: 0

What do the screens show for `O=C(Nc1ccc(F)cc1)c1cnccn1`?
SMARCA2 act: 8.7*; hcDAF12 agonist: -1; ssDAF-12 act: -1; hgDAF-12 ag: 1; DAX1 inh: 0; SMARCA2 act conf: 2; GAL4-VP16 Luc: 2

What do the screens show for `Cc1cc(C(=O)O)cc(S(=O)(=O)Nc2c(C)nn(C)c2C)c1C`?
SMARCA2 act: 9.4*; hcDAF12 agonist: -2; ssDAF-12 act: -1; hgDAF-12 ag: -1; DAX1 inh: 0; SMARCA2 act conf: -2; GAL4-VP16 Luc: 0

What do the screens show for `COc1ccc(-n2sc3ccccc3c2=O)cc1`?
SMARCA2 act: 13*; hcDAF12 agonist: 5; ssDAF-12 act: -1; hgDAF-12 ag: 4; DAX1 inh: 0; SMARCA2 act conf: 15*; GAL4-VP16 Luc: 3

What do the screens show for `O=C(c1cc(F)ccc1F)N(Cc1ccccn1)CC1CCCO1` (stereo unspecified)?
SMARCA2 act: -2; hcDAF12 agonist: -1; ssDAF-12 act: -2; hgDAF-12 ag: 1; DAX1 inh: 0

Results for O=S(=O)(c1ccc(Cl)cc1)N1CCN(CCc2ccccc2)CC1 ?
SMARCA2 act: 1; hcDAF12 agonist: -1; ssDAF-12 act: -1; hgDAF-12 ag: 0; DAX1 inh: 0

Results for Cc1nc2ccc(N=NC3=C(O)CCCC3=O)cc2s1 ?
SMARCA2 act: 7; hcDAF12 agonist: 2; ssDAF-12 act: -1; hgDAF-12 ag: 9; DAX1 inh: 1

How did CCc1ccccc1NC(=O)CSc1ccsc1[N+](=O)[O-] do in these assays?
SMARCA2 act: -1; hcDAF12 agonist: -3; ssDAF-12 act: -1; hgDAF-12 ag: -2; DAX1 inh: -1

What do the screens show for `CCOC(=O)c1nn(-c2ccc(Cl)cc2)c2nnc(Cc3ccccc3)c(=O)n12`?
SMARCA2 act: 12*; hcDAF12 agonist: -2; ssDAF-12 act: -1; hgDAF-12 ag: 1; DAX1 inh: 0; SMARCA2 act conf: -2; GAL4-VP16 Luc: 0

How did COc1cc(/C=C2/SC(=S)N(CC(=O)NC(C)(C)C)C2=O)cc(OC)c1OC do in these assays?
SMARCA2 act: 8.0*; hcDAF12 agonist: -2; ssDAF-12 act: -1; hgDAF-12 ag: 1; DAX1 inh: 1; SMARCA2 act conf: -2; GAL4-VP16 Luc: -1

What do the screens show for `CCc1cccc(CC)c1NC(=O)CN1C2CCCC1CC(NC(=O)Nc1cccc(OC)c1)C2` (stereo unspecified)?
SMARCA2 act: 11*; hcDAF12 agonist: -2; ssDAF-12 act: -2; hgDAF-12 ag: 4; DAX1 inh: 1; SMARCA2 act conf: -1; GAL4-VP16 Luc: 1

How did CCOC(=O)c1ccc(N=Cc2nc(-c3ccccc3)oc2OC(C)=O)cc1 do in these assays?
SMARCA2 act: -3; hcDAF12 agonist: 0; ssDAF-12 act: -1; hgDAF-12 ag: 2; DAX1 inh: 0

Results for C/C(=N\O)c1ccc2[nH]ccc2c1 ?
SMARCA2 act: 1; hcDAF12 agonist: -1; ssDAF-12 act: -1; hgDAF-12 ag: 4; DAX1 inh: 1

Results for CCOc1ccc(CNC(=O)CN2C(=O)CSc3ccc(S(=O)(=O)N4CCOCC4)cc32)cc1OC ?
SMARCA2 act: 8.8*; hcDAF12 agonist: 0; ssDAF-12 act: -1; hgDAF-12 ag: 1; DAX1 inh: 0; SMARCA2 act conf: -6; GAL4-VP16 Luc: 0

How did Oc1ccc(/C=N/Nc2nccnc2Cl)cc1 do in these assays?
SMARCA2 act: 13*; hcDAF12 agonist: 3; ssDAF-12 act: 1; hgDAF-12 ag: 12*; DAX1 inh: 2; SMARCA2 act conf: 7; GAL4-VP16 Luc: 7.5*

What do the screens show for `O=C(NCCN1C(=O)S/C(=C\c2ccc(Cl)cc2Cl)C1=O)C1=COCCO1`?
SMARCA2 act: 8.1*; hcDAF12 agonist: -1; ssDAF-12 act: -1; hgDAF-12 ag: 1; DAX1 inh: 1; SMARCA2 act conf: 4; GAL4-VP16 Luc: 0

What do the screens show for `COc1cccc(Nc2nc(-c3ccc(O)cc3)cs2)c1`?
SMARCA2 act: 2; hcDAF12 agonist: 1; ssDAF-12 act: -1; hgDAF-12 ag: 6; DAX1 inh: 0

What do the screens show for `COc1cccc(C(CC2=CCCCC2)NC(=O)C(F)(F)F)c1` (stereo unspecified)?
SMARCA2 act: -2; hcDAF12 agonist: -1; ssDAF-12 act: -1; hgDAF-12 ag: 2; DAX1 inh: 0

What do the screens show for `COC(=O)C1CN(CC(C)C)CCS(=O)(=O)N1Cc1cccc(Cl)c1` (stereo unspecified)?
SMARCA2 act: -2; hcDAF12 agonist: -1; ssDAF-12 act: -2; hgDAF-12 ag: 0; DAX1 inh: 0

Results for CC(C)CCN1C(=O)CSCC1(C)C(=O)NC(C)C (stereo unspecified) ?
SMARCA2 act: -1; hcDAF12 agonist: 0; ssDAF-12 act: 0; hgDAF-12 ag: 0; DAX1 inh: 0

How did O=C(O)CCS(=O)(=O)c1nc(-c2cccs2)cc(C(F)(F)F)n1 do in these assays?
SMARCA2 act: 13*; hcDAF12 agonist: -1; ssDAF-12 act: -2; hgDAF-12 ag: 2; DAX1 inh: 0; SMARCA2 act conf: 6; GAL4-VP16 Luc: 0

Screening data deposited in PubChem by The Scripps Research Institute Molecular Screening Center.
